Assay results as given in PubChem BioAssay AID1565 (Sanford-Burnham Center for Chemical Genomics, 2009).
Screen size: about 290,000 compounds; about 3,200 (1.1%) were called active. Cut-off read from the data, not from the text of the source: active = inhibition above about 60%; inactive = the rest. What follows is part of a selection rich in actives, with near analogues and random picks from the rest.

Each compound was assayed against Phosphoethanolamine/phosphocholine phosphatase (Homo sapiens) (UniProt Q8TCT1) (assay: PubChem AID 1565). Conditions: recombinant PHOSPHO1, absorbance phosphatase assay; at 13.3 µM; hits give high values.
Sequence of Phosphoethanolamine/phosphocholine phosphatase (Homo sapiens) (Q8TCT1 whole entry, looked up): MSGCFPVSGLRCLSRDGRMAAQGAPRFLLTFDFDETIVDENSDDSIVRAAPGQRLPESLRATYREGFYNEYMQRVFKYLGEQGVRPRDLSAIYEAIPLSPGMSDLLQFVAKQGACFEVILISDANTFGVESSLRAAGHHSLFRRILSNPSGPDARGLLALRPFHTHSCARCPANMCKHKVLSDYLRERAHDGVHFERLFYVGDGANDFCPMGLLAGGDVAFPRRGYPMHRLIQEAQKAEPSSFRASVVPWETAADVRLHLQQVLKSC

SMILES	inhibition
COc1cc(Cl)c(C)cc1NC(=O)CSc1nnc(-c2cccnc2)n1Cc1ccco1	28.9% (inactive)
COc1cc(-c2n[nH]c(=S)n2Cc2ccccc2)cc(OC)c1OC	-91.1% (inactive)
C/C(CC(=O)NCc1ccc(Cl)cc1)=N\NC(=O)COc1ccc(C)cc1Br	41.6% (inactive)
CSc1ccc(S(=O)(=O)N2CCC(C(=O)NCCc3ccccc3)CC2)cc1	13.8% (inactive)
NC(=S)c1ccc(C(N)=S)o1	95.9% (active)
Cc1ccc(C)c(NC(=O)NNC(=O)c2ccc3ccccc3c2O)c1	6.1% (inactive)
COc1cc(/C=C2\SC(=S)N(Nc3ncc(C(F)(F)F)cc3Cl)C2=O)cc(OC)c1OC	71.2% (active)
COc1cccc(NC(=O)CCc2nnc3ccc(N4CCC(C)CC4)nn23)c1	-8.3% (inactive)
CCc1ccc(/C=N/NC(=O)c2nnn(-c3nonc3N)c2CN2CCc3ccccc32)cc1	23.3% (inactive)
NC(=O)COc1ccc2c3c(c(=O)oc2c1)CCCCC3	18% (inactive)
O=C(c1cc2ccccc2s1)N1CCN(c2ccccn2)CC1	42.8% (inactive)
Cc1ccc(S(=O)(=O)N2CCN(C(=O)N3CCOCC3)CC2)c(C)c1	-7.3% (inactive)
O=C1CCC(C(=O)N2CCC(O)(c3ccccc3)CC2)CN1CCc1ccccc1 (stereo not drawn)	51.4% (inactive)
COC(=O)c1ccccc1SC1CC(=O)N(c2cccc(C)c2)C1=O (stereo not drawn)	-11.7% (inactive)
COc1ccc(S(=O)(=O)N2CCOC2CNC(=O)C(=O)NCc2ccncc2)cc1C (stereo not drawn)	19.8% (inactive)
O=C(CC1SC(=Nc2ccccc2F)N(CCN2CCOCC2)C1=O)Nc1ccc(F)cc1F (stereo not drawn)	64.7% (active)
COc1ccccc1C(=O)Nc1ccnn1C1CCN(Cc2cnn(C)c2)CC1	38.1% (inactive)
Cc1ccc(NC(=O)C2CCN(S(=O)(=O)c3ccc4c(c3)NC(=O)CO4)CC2)cc1C	26.1% (inactive)
CCCCCN(C(=O)CCC(=O)OCC(=O)NCc1ccc(OC)cc1)c1c(N)n(CCCC)c(=O)[nH]c1=O	36.6% (inactive)
Fc1ccc(OCc2nn3c(Cn4nnc5ccccc54)nnc3s2)cc1	82.3% (active)
Cc1[nH]c(C)c(S(=O)(=O)N2CCN(c3cccc(C(F)(F)F)c3)CC2)c1C(=O)N1CCCCC1	42.6% (inactive)
O=C1C(=O)N(CCN2CCOCC2)C(c2cccc(Cl)c2)/C1=C(/O)c1ccc2c(c1)OCO2 (stereo not drawn)	24% (inactive)
S=c1[nH]nc(-c2ccc(Cl)cc2)n1CC1CCCO1 (stereo not drawn)	90.4% (active)
COc1cc(CN2CCC(n3nccc3NC(=O)CCCc3ccccc3)CC2)ccc1O	-5% (inactive)

SMILES	inhibition
COc1cccc2cc(C(=O)NCc3ccc(C)cc3)c(=N)oc12	37.7% (inactive)
Cn1nccc1NS(=O)(=O)c1ccc(F)cc1	69.9% (active)
Cc1cc(-c2n[nH]c(=S)n2/N=C/c2ccco2)n[nH]1	-60% (inactive)
O=C(N/N=C/c1ccccn1)c1cccc(NC(=O)c2ccc(Cl)cc2)c1	41.5% (inactive)
Cc1ccc(NC(=S)Nc2ccc(F)cc2)cc1	19.2% (inactive)
CCn1c(COc2ccccc2)nnc1SCC(=O)NCc1ccco1	19.2% (inactive)
CS(=O)(=O)c1ccc(-c2nnn(CC(=O)Nc3ccc4c(c3)OCCO4)n2)cc1	11% (inactive)
N#CCSc1nc2ccc(N3CCOCC3)cc2c(=O)n1CCc1ccccc1	81.7% (active)
CCCc1ccc(OCC(=O)NNC(=S)NC(=O)c2ccco2)cc1	96.9% (active)
S=C(c1ccccc1)N1CCCC1	29% (inactive)
CS(=O)(=O)c1sc2nc(-c3ccccc3)cc(-c3ccccc3)c2c1N	94.5% (active)
O=C(C1CCCN(S(=O)(=O)c2ccc([N+](=O)[O-])cc2)C1)N1CCCCC1 (stereo not drawn)	52.6% (inactive)
C=CCn1c(-c2ccc3[nH]c(C)c(C)c3c2)n[nH]c1=S	98.8% (active)
CC1=C/C(=N\OS(=O)(=O)c2ccccc2)C=CC1=O	-13.3% (inactive)
N=c1c2c3c(sc2ncn1N)CCCC3	24.8% (inactive)
CCn1c(COc2c(C)cccc2C)nnc1SCc1nc2ccccc2c(=O)[nH]1	29.2% (inactive)
O=C1/C(=C/c2ccc(F)cc2)SC(=S)N1CCCC(=O)N1CCCCC1CCO (stereo not drawn)	38.5% (inactive)
Cc1cc(/C=N/Nc2ccc([N+](=O)[O-])cn2)c(C)n1-c1cccc(C(=O)O)c1	15.9% (inactive)
O=C(OCCN1C(=O)c2ccccc2C1=O)Oc1ccccc1	22.3% (inactive)
Cc1nonc1NC(=O)c1oc2ccccc2c1C	24% (inactive)
CCN1CCN(C(c2cccnc2)c2cc(Cl)c3cccnc3c2O)CC1 (stereo not drawn)	98.8% (active)
Cc1nc2ccc(S(=O)(=O)N(C)CC(=O)NC(C)c3ccccc3)cc2s1 (stereo not drawn)	64% (active)
Cc1ccc(CC2C(=O)N(c3ccc(F)cc3)C(=O)C2C)cc1 (stereo not drawn)	-2.6% (inactive)
COc1cc(C(=O)NCc2nnc(SCC(=O)c3ccc(Cl)cc3)o2)cc(OC)c1OC	43.5% (inactive)

SMILES	inhibition
O=C(Cn1ncc2c3ccccc3n(Cc3ccccc3)c2c1=O)NCCCN1CCOCC1	57.9% (inactive)
Cc1ccnc(NC(=O)C(C)N2C(=O)c3ccccc3C2=O)c1 (stereo not drawn)	60% (active)
c1ccc(Cc2nn3c(Cn4cnc5ccccc54)nnc3s2)cc1	45.1% (inactive)
COCCNC(=O)c1ccc2nc(Cc3ccc(OC)c(OC)c3)oc2c1	-8.2% (inactive)
Cc1ccc(NC(=S)N/N=C2/CCCc3c(C)cc(C)cc32)cc1	85.8% (active)
CC1(C)Oc2ccc3ccc(=O)oc3c2/C(=C/NCCO)C1=O	87% (active)
Cn1cc(CN2CCC(C(O)CCc3ccccc3)CC2)c(-c2ccccc2F)n1 (stereo not drawn)	28.2% (inactive)
Oc1ccccc1-c1cc(-c2ccc(Cl)cc2)n[nH]1	19.7% (inactive)
C[N+]1(CCNC(=O)/C=N/O)CCCCC1	91.1% (active)
O=C(CN(C(=O)c1csnn1)c1ccc(Br)cc1)NC1CCCC1	26.9% (inactive)
O=C(NC1CC1)c1ccc2c(c1)NC(=O)c1ccccc1S2	0.7% (inactive)
O=C(Nc1ccc2ccccc2c1)/C(=C/c1cccc(Br)c1)NC(=O)c1ccco1	-2.2% (inactive)
O=C(CSCc1cccs1)N1CCCC1	31% (inactive)
Cc1ccc(S(=O)(=O)N/N=C\c2cc3c(cc2[N+](=O)[O-])OCO3)cc1	-27.6% (inactive)
Cc1cccc(N(C)C(=O)c2cc(S(=O)(=O)N3CCCCC3)c[nH]2)c1	25.4% (inactive)
Cc1ccc(N(C(=O)c2snc(C(N)=O)c2N)C(C(=O)NCC2CCCO2)c2c[nH]c3ccccc23)cc1 (stereo not drawn)	35.7% (inactive)
CCNC(=O)Nc1ccc(S(=O)(=O)Nc2cnc(C)nc2C)cc1	22% (inactive)
COCC1CCN(C(=O)c2ccc3oc(Cc4ccccc4)nc3c2)C1 (stereo not drawn)	27.6% (inactive)
O=C(NNS(=O)(=O)c1ccc([N+](=O)[O-])cc1)C1CCCCC1	61% (active)
Cc1ccc(C(=O)CSc2nnc(Cn3nnc4ccccc43)n2C)cc1	-7.4% (inactive)
CCOC(=O)c1cc(C(=O)Nc2ccc(S(=O)(=O)Nc3ccc(OC)cc3)cc2)nn1C	28.7% (inactive)
C=CCn1c(-c2sc(-c3ccccc3)nc2C)n[nH]c1=S	27.7% (inactive)
CC(C)CC(CCc1ccccc1)OS(N)(=O)=O (stereo not drawn)	4% (inactive)
C=CCn1c(SCn2nnc3ccccc3c2=O)nnc1-c1ccc(Cl)cc1	94.8% (active)

SMILES	inhibition
Cc1cc(NC(=O)CCC(=O)N(Cc2ccccc2)C(C(=O)NC2CCCC2)c2ccc(C)o2)no1 (stereo not drawn)	46.2% (inactive)
O=C(O)CC1(CC(=O)Nc2cccc(C(F)(F)F)c2)CCCC1	24% (inactive)
O=C(c1ccc(S(=O)(=O)N2CCOCC2)cc1)N1CCN(c2ccccc2)CC1	7.1% (inactive)
COc1cc2[nH]c(=S)n(Cc3ccc(F)cc3)c(=O)c2cc1OC	-42.1% (inactive)
CC(=O)OCc1cc2cc(C)ccc2[nH]c1=O	-4.1% (inactive)
CC(=O)Nc1ccc(NC(=O)C2CCCN2S(=O)(=O)c2cccc(C(F)(F)F)c2)cc1 (stereo not drawn)	24% (inactive)
O=C(Nc1ccc(C(=O)O)cc1)/C(=C\c1ccccc1)NC(=O)c1ccc(Br)cc1	25% (inactive)
CCCCNC(=O)c1cn(CC)c2cc(N3CCN(C(=O)c4ccco4)CC3)c(F)cc2c1=O	12.7% (inactive)
Cc1cccc(C(=O)N2CCCN(C(=O)c3cccc(C)c3)CC2)c1	8.5% (inactive)
Cc1cccc(NS(=O)(=O)c2ccc(-c3cnc(C4CC4)o3)cc2)c1	36.8% (inactive)
CC(C)(C)c1ccc(SCCc2ccncc2)cc1	13.8% (inactive)
OC(CNCCc1ccc(Cl)cc1Cl)COc1ccccc1 (stereo not drawn)	46.3% (inactive)
Nc1nc(-c2ccccc2)cc(-c2ccccc2)n1	19.2% (inactive)
CCc1ccc(NC(=O)CSc2nc3ccccc3c(=O)n2CCN2CCOCC2)cc1	2.3% (inactive)
O=S(=O)(NC(=S)Nc1ccccc1)c1ccc(F)cc1	-122% (inactive)
Cc1cc(S(=O)(=O)NCc2ccccn2)c(Cl)cc1Cl	29.5% (inactive)
Oc1ccccc1CN1CCN(C(c2ccccc2)c2ccccc2)CC1	34.3% (inactive)
CCOc1ccc(OCc2ccc(C(=O)N(C)c3ccccc3)o2)cc1	18.7% (inactive)
COc1ccc(CCNC(=O)CN(C)S(=O)(=O)c2ccc3nc(C)sc3c2)cc1OC	3.8% (inactive)
CCc1ccc(OCC2c3cc(OC)c(OC)cc3CCN2C(C)=O)cc1 (stereo not drawn)	42% (inactive)
Cc1nnc(SCC(=O)N2CCN(c3ccccc3)CC2)n1-c1ccccc1	68.4% (active)
